The text below walks through data of PubChem BioAssay (NCATS).

Experiment [1] in a line: qHTS drug screen for cell cycle checkpoint inhibitors in PARPi-resistant BRCA-mutant ovarian cancer cell lines. (AID 1963452; calls by dose curve). The note with it: PEO1/OlaR viability, CellTiter-Glo luminescence, 96 h; for Z-AUC: stronger effect = lower value. Summed up:
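PEO1, PEO4 and PEO1/OlaR ovarian cancer cells, 600 per well, exposed 96 h at 37C to a dilution series. Viability read by CellTiter-Glo luminescence, normalized to DMSO and empty wells; activity summarized as Z-AUC.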
A general note: In qHTS, concentration-response curves come from the screen itself.

Experiment [2] in a line: qHTS for identification of novel therapeutic agents for treatment of microphthalmiaassociated transcription factor (MiT) renal cell carcinoma (RCC) (AID 1963991; calls by dose curve). The note with it: CellTiter-Glo, 48 h; for Potency: active = Z-AUC below -0.8 in all three lines; for z-score: stronger effect = lower value. In short, it runs like this: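 Three TFE3-fusion RCC lines (UOK109, UOK124, UOK145), 500 cells/well in complete medium, were treated with MIPE 4.0 compounds for 48 hours at 37 C. Viability was by CellTiter-Glo luminescence, normalized to DMSO (100%) and empty wells (0%); curves fitted over 11 concentrations.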

Experiment [3] can be described thus: qHTS profiling for inhibitors of Plasmodium falciparum proliferation (AID 504749). Also: nearly all actives have a fitted effect of over 60% in size.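 As to activity, negative = inhibition: 0% = DMSO vehicle and full inhibition = artemisinin control.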 The following applies: P. falciparum in erythrocytes, SYBR Green DNA, 72 h. In short, it runs like this:
(§1)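 SYBR Green fluorescence (ex 485 nm, em 535 nm) reports parasite DNA after 72 h compound exposure of infected red cells at 0.3% parasitemia, 2.5% hematocrit; signal normalized to 0.29 uM artemisinin and vehicle wells.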

A further experiment relates to 3D7. The description is as above. The note with it: P. falciparum in erythrocytes, SYBR Green DNA, 72 h; series mostly up to 28.7 µM. Summed up:
as §1

The test system of the next experiment is 7G8. The description is as above. The note with it: P. falciparum in erythrocytes, SYBR Green DNA, 72 h; series mostly up to 28.7 µM. In short, it runs like this: as §1
The next experiment has as its system AA1029. The description is as above. The following applies: P. falciparum in erythrocytes, SYBR Green DNA, 72 h; series mostly up to 28.7 µM. Summed up: as §1
Another experiment relates to AS120. The experiment is described as above. The following applies: P. falciparum in erythrocytes, SYBR Green DNA, 72 h; series mostly up to 28.7 µM. Summed up: as §1
Another experiment deals with ATS189. Described as above. The following applies: P. falciparum in erythrocytes, SYBR Green DNA, 72 h; series mostly up to 28.7 µM. Summed up: as §1
The subject of the next experiment is ATS95. Described as above. The note with it: P. falciparum in erythrocytes, SYBR Green DNA, 72 h; series mostly up to 28.7 µM. Summed up: as §1
In another experiment the test system is C2A. The experiment is described as above. The following applies: P. falciparum in erythrocytes, SYBR Green DNA, 72 h; series mostly up to 28.7 µM. In short, it runs like this:
as §1

A further experiment relates to CP185. The experiment is described as above. The following applies: P. falciparum in erythrocytes, SYBR Green DNA, 72 h; series mostly up to 28.7 µM. In short, it runs like this: as §1
The subject of a further experiment is CP191. The experiment is described as above. The following applies: P. falciparum in erythrocytes, SYBR Green DNA, 72 h; series mostly up to 28.7 µM. Summed up:
as §1

For the next experiment, the system named is CP192. Described as above. The note with it: P. falciparum in erythrocytes, SYBR Green DNA, 72 h; series mostly up to 28.7 µM. In short, it runs like this:
as §1

The subject of another experiment is CP194. The description is as above. The note with it: P. falciparum in erythrocytes, SYBR Green DNA, 72 h; series mostly up to 28.7 µM. In short, it runs like this:
as §1

The next experiment deals with CP201. The description is as above. The note with it: P. falciparum in erythrocytes, SYBR Green DNA, 72 h; series mostly up to 28.7 µM. Summed up: as §1
A further experiment has as its system CP203. Described as above. The note with it: P. falciparum in erythrocytes, SYBR Green DNA, 72 h; series mostly up to 28.7 µM. In short, it runs like this: as §1
The test system of the next experiment is CP211. The description is as above. The following applies: P. falciparum in erythrocytes, SYBR Green DNA, 72 h; series mostly up to 28.7 µM. In short, it runs like this:
as §1

The next experiment concerns CP215. Described as above. The note with it: P. falciparum in erythrocytes, SYBR Green DNA, 72 h; series mostly up to 28.7 µM. Summed up: as §1
Another experiment relates to CP217. The experiment is described as above. The following applies: P. falciparum in erythrocytes, SYBR Green DNA, 72 h; series mostly up to 28.7 µM. Summed up:
as §1

Another experiment concerns CP237. Described as above. The following applies: P. falciparum in erythrocytes, SYBR Green DNA, 72 h; series mostly up to 28.7 µM. Summed up: as §1
Where [4] appears, read: measured here: PEO1 parental Z-AUC.
Setting [5] is: TFE3-RCC UOK109 viability, measured here: UOK109 Z-AUC.
The mark [6] stands for this setting: TFE3-RCC viability, measured here: UOK124 Z-AUC.
Where [7] appears, read: TFE3-RCC viability, measured here: UOK145 Z-AUC.

Inconclusive results are not listed. Active and inactive are the calls of the source. Unless noted, calls follow the shape of the dose curve; as a rule, active = well fitted inhibition curve with a large enough effect; inconclusive = small, poorly fitted or top-dose-only effect; inactive = flat fitted curve, though single readings scatter.
Potency is read from the fitted curve at half-maximal effect.

As for `CN1CC[C@@H](c2c(O)cc(O)c3c(=O)cc(-c4ccccc4Cl)oc23)[C@@H](O)C1`, the Z-AUC in experiment [1] is -0.536 (inactive); in [1] (setting [4]) it was -1.36; in experiment [1] (measured here: PEO4 Z-AUC), -1.16. Also, in experiment [2] (TFE3-RCC UOK109 viability), the Potency was 118 nM (active). Further, the z-score in experiment [2] (setting [5]) is -2.54; in experiment [2] (setting [6]) it was -1.53; in [2] (setting [7]), -2.13.
For the compound `O=C(Nc1cc(C(F)(F)F)cc(C(F)(F)F)c1)c1cc(Cl)ccc1O`, the Potency in [1] is 977 nM (active); in [2] (TFE3-RCC UOK109 viability), 1180 nM (active). Also, the Z-AUC in [1] (setting [4]) was -1.29; in [1] (measured here: PEO4 Z-AUC), -1.54. Further, the z-score in [2] (setting [5]) is -1.74; in [2] (setting [6]), -1.08; in experiment [2] (setting [7]) it was -1.95.
In the case of `Cc1[nH]c2ccccc2c1CCNCc1ccc(C=CC(=O)NO)cc1`, the Potency in experiment [2] (TFE3-RCC UOK109 viability) was 418 nM (active). Moreover, the results for the z-score in experiment [2] (setting [5]), in [2] (setting [6]) and in experiment [2] (setting [7]) were -1.86, -3.24 and -1.46, respectively.
Turning to `C[C@H]1C[C@@H]2[C@@H]([C@@H](O)C[C@@]3(C)[C@H]2CC[C@]3(O)C(=O)CO)[C@@]2(C)C=CC(=O)C=C12`, the z-score in [2] (setting [5]) came to 0.15; in experiment [2] (setting [6]), 0.208; in experiment [2] (setting [7]) it was 0.428. For the same compound, the activity, negative = inhibition in experiment [3] (at 12.8 µM (top of the series), parasite line A) was -0.344% (inactive); in experiment [3] (at 12.8 µM (top of the series), parasite line B), -25.6% (inactive). The Potency result in the experiment on 3D7, with 7G8, in the experiment on AA1029, with AS120, in the experiment with ATS189 and in the experiment on ATS95 was “inactive” in each case. The Potency result in the experiment on C2A, in the experiment with CP185, in the experiment on CP191, in the experiment on CP192, in the experiment on CP194 and in the experiment on CP201 was “inactive” each time. Besides, the Potency result with CP203, with CP211, in the experiment with CP215, in the experiment on CP217 and in the experiment with CP237 was “inactive” throughout.
With `CC(O)C1C(=O)N2C(C(=O)O)=C(SC3CNC(C(=O)N(C)C)C3)C(C)C12` (stereo not given), the results for the z-score in experiment [2] (setting [5]), in experiment [2] (setting [6]) and in [2] (setting [7]) were 0.648, 0.116 and 0.637, respectively.
For `CC[C@@H]1C(=O)N(C)c2cnc(Nc3ccc(C(=O)NC4CCC(N5CCN(CC6CC6)CC5)CC4)cc3OC)nc2N1C(C)C` (stereo not given in full), the Potency in experiment [1] is 87.1 nM (active); in experiment [2] (TFE3-RCC UOK109 viability), 3720 nM (active). In addition, the Z-AUC in experiment [1] (setting [4]) is -2.37; in experiment [1] (measured here: PEO4 Z-AUC), -1.84. Further, the z-score in experiment [2] (setting [5]) was -1.29; in experiment [2] (setting [6]), -2.06; in experiment [2] (setting [7]) it was -1.66.
As for `CC(C)c1cc(C(=O)N2Cc3ccc(CN4CCN(C)CC4)cc3C2)c(O)cc1O`, the Z-AUC in experiment [1] is -1.06 (inactive); in experiment [1] (setting [4]) it was -0.777; in [1] (measured here: PEO4 Z-AUC), -0.0282. Further, the Potency in [2] (TFE3-RCC UOK109 viability) was 418 nM (active). For the same compound, the values for the z-score in [2] (setting [5]), in experiment [2] (setting [6]) and in experiment [2] (setting [7]) were -0.923, -0.898 and -0.85, respectively.
Turning to `CC1(C)O[C@@H]2C[C@@H]3[C@H]4C[C@@H](F)C5=CC(=O)C=C[C@]5(C)[C@@]4(F)[C@@H](O)C[C@]3(C)[C@]2(C(=O)CO)O1`, the activity, negative = inhibition in [3] (at 28.7 µM (top of the series), parasite line A) is 4.83% (inactive); in experiment [3] (at 28.7 µM (top of the series), parasite line B) it was 2.94% (inactive). The Potency result in the experiment on 3D7, in the experiment with AA1029, in the experiment with AS120, in the experiment with ATS189, in the experiment with ATS95 and in the experiment on C2A was “inactive” each time. In addition, the Potency result in the experiment with CP185, in the experiment on CP191, in the experiment on CP217 and in the experiment with CP237 was “inactive” in each case. In the experiment with CP194, the Potency is 15100 nM (active).
